In all, about 410,000 compounds went through this assay and about 18,000 (4.4%) were called active. Inconclusive results (about 7%) are left out. No stated cut-off is given here; in the data, active means activity change below about -60%; inconclusive means no clear call, values can overlap the other calls; inactive means above about -39%. Many of the other results were omitted from the sample, so actives are more common in it than they were.
Assay: qHTS Assay for inhibitors of the human cytomegalovirus (HCMV)
Settings: HFF cells, HCMV-luciferase reporter, 72 h; at 57.5 µM; active compounds read low
How it was run: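 Screen run at 2 compound doses on HFFs infected with reporter HCMV, MOI 1 PFU/cell. Luciferase activity from cell lysates at 72 h post infection gave inhibition relative to buffer-only and Salinomycin wells.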
In the case of COc1ccc(Cn2cc(C(=O)c3ccc(C)cc3)c(=O)c3cc(OC)c(OC)cc32)cc1, the activity change, negative = inhibition is reported as -22.1% (inactive). In the case of Cc1cccc(-n2nc3c(c2NC(=O)c2ccc(Br)o2)CSC3)c1C, the activity change, negative = inhibition is reported as 14.4% (inactive). With CN(Cc1cccnc1)C(=O)c1cc(COc2ccc3ncccc3c2)on1 the activity change, negative = inhibition was -81.6% (active). In the case of COc1ccc(NC(=O)C2CCCN(S(=O)(=O)c3cccc4nonc34)C2)cc1Cl (stereo unspecified), the activity change, negative = inhibition is reported as -11.9% (inactive). With COc1ccccc1CNC(=O)CS(=O)(=O)c1cccc2nsnc12 the activity change, negative = inhibition was 22.9% (inactive). With COc1ccc(Cl)cc1NC(=O)CSc1nc(=O)[nH]c2c1CCCC2 the activity change, negative = inhibition was 31.1% (inactive). In the case of CCOc1ccc(S(=O)(=O)N2CCCCC2)cc1NC(=O)CN1CCCC1c1cccs1 (stereo unspecified), the activity change, negative = inhibition is reported as -90% (active). In the case of Cc1cc(C)cc(NC(=O)CSc2nc(=O)n(CCN3CCOCC3)c3c2CCC3)c1, the activity change, negative = inhibition is reported as 14.5% (inactive). For N/C(=N\OC(=O)N1c2ccccc2Sc2ccccc21)c1ccc(Br)cc1, the activity change, negative = inhibition was -63.7% (active). In the case of O=C(NC(=S)N1CCN(Cc2ccccc2)CC1)c1ccccc1, the activity change, negative = inhibition is reported as -3.08% (inactive). With Cc1ccc(C(=O)NNC(=O)OC(C)(C)C)c(Cl)c1 the activity change, negative = inhibition was -10.9% (inactive). In the case of CC1=C(C(=O)OCc2ccc(C)cc2)C(c2ccccc2Cl)CC(=O)N1 (stereo unspecified), the activity change, negative = inhibition is reported as -36.9% (inactive). In the case of CCn1c2c(c(=O)n3ncc(C(=O)N4CCN(c5ccccc5)CC4)c13)CN(Cc1ccc(OC)cc1)CC2, the activity change, negative = inhibition is reported as 17.6% (inactive). For Cc1ccc(C(=O)N/C(=C\c2cn(S(=O)(=O)N(C)C)c3ccccc23)C(=O)N2CCCC2)cc1, the activity change, negative = inhibition was -95.9% (active). For Cc1ccc(N(C)C(=O)C2CCN(S(=O)(=O)c3ccc4c(c3)CCCN4C(=O)C3CCC3)CC2)cc1, the activity change, negative = inhibition was 8.58% (inactive). In the case of N#Cc1nc(/C=C/c2ccc(F)cc2)oc1NCc1ccc(F)cc1, the activity change, negative = inhibition is reported as -13.8% (inactive). For COc1cc(C(C(=O)NC2CCCC2)N(Cc2ccccc2)C(=O)c2snc(C(N)=O)c2N)ccc1O (stereo unspecified), the activity change, negative = inhibition was -99.2% (active). In the case of COc1cc(NC(=O)C2CC(c3ccccc3O)=NO2)c(OC)cc1Cl (stereo unspecified), the activity change, negative = inhibition is reported as 0.764% (inactive). In the case of CC(C)OC(=O)CN1CCN(c2ccc(Cl)cc2)CC1, the activity change, negative = inhibition is reported as -25.8% (inactive). For Cc1cccc(NC(=O)Cn2cc(S(=O)(=O)Cc3ccccc3Cl)c3ccccc32)c1, the activity change, negative = inhibition was 0% (inactive). With COc1cccc(CNC(=O)Cn2c(=O)c3cccn3c3ccc(F)cc32)c1OC the activity change, negative = inhibition was 44.7% (inactive). With O=C(NC1CCCCC1)c1ccc2c(c1)N(Cc1ccc(Cl)cc1)C(=O)c1ccccc1S2=O (stereo unspecified) the activity change, negative = inhibition was 8.53% (inactive). With CC(=O)NC(c1ccccc1)c1nc(-c2cccc(C(C)C)c2)cs1 (stereo unspecified) the activity change, negative = inhibition was -66.8% (active). With O=C(CCNS(=O)(=O)c1ccccc1C(F)(F)F)Nc1ccncc1 the activity change, negative = inhibition was 6.98% (inactive). With FC(F)(F)c1cccc(-c2cnc3ccccc3n2)c1 the activity change, negative = inhibition was 32.3% (inactive). With CCCCCOc1ccc(CSC2=NCCN2)cc1[N+](=O)[O-] the activity change, negative = inhibition was 9.19% (inactive). For CCOc1cc(C(=O)N2CCc3cc(OC)c(OC)cc3C2)ccc1OC(F)F, the activity change, negative = inhibition was -71.6% (active). For COc1ccc(CN2C(=O)C(NC(=O)c3cccc(C)c3)(C(F)(F)F)N=C2c2ccccc2)cc1 (stereo unspecified), the activity change, negative = inhibition was -8.44% (inactive). For Cc1cc(C)c(/C=C/c2onc(C)c2S(=O)(=O)N2CCC(C(=O)Nc3ccc(Cl)cc3C)CC2)c(C)c1, the activity change, negative = inhibition was -20.3% (inactive). For CCc1cccc(CC)c1NC(=O)Cn1c(=O)c(-c2cc(C)ccc2NC(C)=O)nc2ccccc21, the activity change, negative = inhibition was -4.17% (inactive). With CCCCCCCCn1c2c(c(=N)c3c1CCC3)CCCC2 the activity change, negative = inhibition was -99.4% (active).

From PubChem BioAssay AID1259415 (National Center for Advancing Translational Sciences (NCATS), 2018)
On the % scale 0 is the no-effect control and ±100 the full control effect.
